This is an account of results in PubChem BioAssay (NCI).

Several values for one entry are separate records, joined by “and”; a condition that tells them apart may be missing. Equal entries are not always repeated. The panel holds about 79,000 compounds, 15% with a hit somewhere; the sample as a whole holds those more often. Some structures have more than one record in an assay (separate samples or runs), and their calls can disagree. Activity calls are given as the source filed them. Rule as the data show it: active = growth inhibition above about 70%; inactive = the rest.

Test [1] is described as follows: NCI Yeast Anticancer Drug Screen. Data for the rad50 strain (AID 155).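 Also: 0% = growth of vehicle-only cultures of the same strain.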 Conditions: S. cerevisiae rad50 strain growth inhibition, stronger effect = higher value. An outline of the steps:
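Growth of the mutant yeast was measured after compound exposure and referenced to vehicle-treated cultures.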

Test [2] in a line: NCI Yeast Anticancer Drug Screen. Data for the mec2-1 strain (AID 157). The settings on record: S. cerevisiae mec2-1 strain, stronger effect = higher value. An outline of the steps: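 Growth inhibition is read against vehicle-treated controls after compound exposure of the mec2-1 yeast strain, which is defective in DNA damage repair or cell cycle control.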
Test [3] can be described thus: NCI Yeast Anticancer Drug Screen. Data for the sgs1 mgt1 strain (AID 161).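 Also: 0% = growth of cultures given vehicle only.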 The settings on record: S. cerevisiae sgs1 mgt1 strain, stronger effect = higher value. An outline of the steps:
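This yeast growth screen uses a strain with defined DNA-repair lesions; compound-treated growth is compared with vehicle-treated growth.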

Test [4] can be described thus: NCI Yeast Anticancer Drug Screen. Data for the cln2 rad14 strain (AID 165).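 Also: 0% = growth equal to vehicle treated cultures.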 The settings on record: S. cerevisiae cln2 rad14 strain, stronger effect = higher value. Put shortly:
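Growth inhibition, relative to vehicle-treated controls, is the read-out. The test organism is a yeast strain with defined genetic alterations, cln2 rad14.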

Test [5] in a line: NCI Yeast Anticancer Drug Screen. Data for the bub3 strain (AID 167). The settings on record: S. cerevisiae bub3 mutant strain, stronger effect = higher value. Put shortly:
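Whole-cell yeast assay. The mutant strain was incubated with compounds, and growth inhibition was determined by comparison with vehicle-treated cells.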

The nature of test [6]: NCI Yeast Anticancer Drug Screen. Data for the mlh1 rad18 strain (AID 175). Conditions: S. cerevisiae mlh1 rad18 strain growth inhibition, stronger effect = higher value. Put shortly: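 Cells of a genetically altered yeast strain, deficient in DNA damage repair, were treated with compound. Their growth was then compared with that of vehicle-treated cultures to give inhibition.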
[7] abbreviates: at 5.0 µM (retest, dose inferred, filed as 0.5).
Setting [8] is: at 50.0 µM (retest, dose inferred, filed as 5.0).

`O=C1C(F)=C(N2CC2)C(=O)C(F)=C1N1CC1`: the growth inhibition in test [1] (setting [7]) is 99% (active); in test [1] (setting [8]), 99% (active); in test [1] (at 50.0 µM) it was 91.7% (active); in test [2] (setting [7]), 100% (active); in test [2] (setting [8]), 99% (active); in test [2] (at 50.0 µM) it was 94% (active). Besides, the growth inhibition in test [3] (setting [7]) is 100% (active); in test [3] (setting [8]), 99% (active); in test [3] (at 50.0 µM) it was 91% (active); in test [4] (setting [7]), 100% (active); in test [4] (setting [8]) it was 99% (active); in test [4] (at 50.0 µM) it was 91.5% (active). For the same compound, the growth inhibition was 98% (active) in test [5] (setting [7]); 99% (active) in test [5] (setting [8]); 92.8% (active) in test [5] (at 50.0 µM); 99% (active) in test [6] (setting [7]); 99% (active) in test [6] (setting [8]); 91.5% (active) in test [6] (at 50.0 µM).

`COC(=O)C(Cl)(Br)CCl` (configuration not stated): the growth inhibition was 13% (inactive) in test [1] (setting [7]); 85% (active) in test [1] (setting [8]); 68.5% (inactive) in test [1] (at 50.0 µM); 6% (inactive) in test [2] (setting [7]); 86% (active) in test [2] (setting [8]); 79.7% (active) in test [2] (at 50.0 µM). Also, the growth inhibition in test [3] (setting [7]) is 4% (inactive); in test [3] (setting [8]) it was 49% (inactive); in test [3] (at 50.0 µM), 42.1% (inactive); in test [4] (setting [7]) it was 3% (inactive); in test [4] (setting [8]) it was 65% (inactive); in test [4] (at 50.0 µM), 12.3% (inactive). In addition, the growth inhibition in test [5] (setting [7]) was 9% (inactive); in test [5] (setting [8]), 95% (active); in test [5] (at 50.0 µM) it was 43% (inactive); in test [6] (setting [7]), 8% (inactive); in test [6] (setting [8]), 81% (active); in test [6] (at 50.0 µM) it was 38.7% (inactive).

Consider `O=C(c1ccccc1)c1c(CC(O)c2ccccn2)n(C(=O)c2ccccc2)c2ccccc12` (configuration not stated), for which the growth inhibition is 6% (inactive) in test [1] (setting [7]); 88% (active) in test [1] (setting [8]); 77.5% (active) in test [1] (at 50.0 µM); -8% (inactive) in test [2] (setting [7]); 75% (active) in test [2] (setting [8]); 46.7% (inactive) in test [2] (at 50.0 µM). Also, the growth inhibition in test [3] (setting [7]) was 5% (inactive); in test [3] (setting [8]), 86% (active); in test [3] (at 50.0 µM), 82.5% (active); in test [4] (setting [7]), 12% (inactive); in test [4] (setting [8]), 88% (active); in test [4] (at 50.0 µM) it was 65.7% (inactive). Besides, the growth inhibition was -10% (inactive) in test [5] (setting [7]); 93% (active) in test [5] (setting [8]); 74.2% (active) in test [5] (at 50.0 µM); 2% (inactive) in test [6] (setting [7]); 86% (active) in test [6] (setting [8]); 84% (active) in test [6] (at 50.0 µM).

On to `COc1cccc2c1cc([N+](=O)[O-])c1c(C(=O)O)cc3c(c12)OCO3`, for which the growth inhibition in test [1] (setting [7]) was 35% (inactive) and 54% (inactive); in test [1] (setting [8]) it was 95% (active) and 94% (active); in test [1] (at 50.0 µM), 87.8% (active) and 91% (active); in test [2] (setting [7]), 4% (inactive) and 39% (inactive); in test [2] (setting [8]), 83% (active) and 93% (active); in test [2] (at 50.0 µM), 85.7% (active) and 91.7% (active). Further, the growth inhibition in test [3] (setting [7]) was 22% (inactive) and 61% (inactive); in test [3] (setting [8]) it was 94% (active) and 95% (active); in test [3] (at 50.0 µM), 88.3% (active) and 88.7% (active); in test [4] (setting [7]) it was -11% (inactive) and 19% (inactive); in test [4] (setting [8]), 62% (inactive) and 84% (active); in test [4] (at 50.0 µM), 84.4% (active) and 86.8% (active). Besides, the growth inhibition in test [5] (setting [7]) is 18% (inactive) and 49% (inactive); in test [5] (setting [8]) it was 78% (active) and 93% (active); in test [5] (at 50.0 µM), 89.8% (active) and 90.5% (active); in test [6] (setting [7]), 25% (inactive) and 71% (active); in test [6] (setting [8]), 90% (active) and 95% (active); in test [6] (at 50.0 µM) it was 88.7% (active) and 79.7% (active).

In the case of `[Cl][Hg][CH2]CC1CC=CCC1` (configuration not stated), the growth inhibition in test [1] (setting [7]) was 99% (active); in test [1] (setting [8]) it was 99% (active); in test [1] (at 50.0 µM) it was 99.2% (active); in test [2] (setting [7]) it was 100% (active); in test [2] (setting [8]), 100% (active); in test [2] (at 50.0 µM), 99.5% (active). Moreover, the growth inhibition in test [3] (setting [7]) is 100% (active); in test [3] (setting [8]), 99% (active); in test [3] (at 50.0 µM), 99.6% (active); in test [4] (setting [7]), 100% (active); in test [4] (setting [8]), 99% (active); in test [4] (at 50.0 µM), 99.5% (active). Besides, the growth inhibition in test [5] (setting [7]) was 99% (active); in test [5] (setting [8]), 99% (active); in test [5] (at 50.0 µM), 99.6% (active); in test [6] (setting [7]), 100% (active); in test [6] (setting [8]) it was 100% (active); in test [6] (at 50.0 µM) it was 99.5% (active).

Take `[Cl][Hg][Cl].c1ccc(CSc2ccccc2)cc1`: the growth inhibition was 99% (active) in test [1] (setting [7]); 99% (active) in test [1] (setting [8]); 99% (active) in test [1] (at 50.0 µM); 100% (active) in test [2] (setting [7]); 100% (active) in test [2] (setting [8]); 99.7% (active) in test [2] (at 50.0 µM). Moreover, the growth inhibition in test [3] (setting [7]) is 100% (active); in test [3] (setting [8]), 99% (active); in test [3] (at 50.0 µM), 99.3% (active); in test [4] (setting [7]) it was 99% (active); in test [4] (setting [8]), 99% (active); in test [4] (at 50.0 µM), 99.4% (active). Moreover, the growth inhibition is 99% (active) in test [5] (setting [7]); 99% (active) in test [5] (setting [8]); 99.2% (active) in test [5] (at 50.0 µM); 99% (active) in test [6] (setting [7]); 99% (active) in test [6] (setting [8]); 99.5% (active) in test [6] (at 50.0 µM).

As for `CC(NCCN(C)C)C1CC2CCCCN2C1` (configuration not stated), the growth inhibition in test [1] (setting [7]) is -8% (inactive); in test [1] (setting [8]), -30% (inactive); in test [1] (at 50.0 µM) it was 3.55% (inactive); in test [2] (setting [7]), -8% (inactive); in test [2] (setting [8]), -14% (inactive); in test [2] (at 50.0 µM), 11.9% (inactive). Besides, the growth inhibition in test [3] (setting [7]) was -13% (inactive); in test [3] (setting [8]) it was -28% (inactive); in test [3] (at 50.0 µM), 15.7% (inactive); in test [4] (setting [7]), -17% (inactive); in test [4] (setting [8]), -26% (inactive); in test [4] (at 50.0 µM) it was 41.1% (inactive). For the same compound, the growth inhibition is 3% (inactive) in test [5] (setting [7]); 1% (inactive) in test [5] (setting [8]); 0.8% (inactive) in test [5] (at 50.0 µM); -3% (inactive) in test [6] (setting [7]); 19% (inactive) in test [6] (setting [8]); 33% (inactive) in test [6] (at 50.0 µM).

Turning to `CN(/N=C/c1ccc(Cl)cc1)P(=O)(N1CC1)N1CC1`, the growth inhibition in test [1] (setting [7]) is 24% (inactive); in test [1] (setting [8]) it was 28% (inactive); in test [1] (at 50.0 µM), -15.7% (inactive); in test [2] (setting [7]), 14% (inactive); in test [2] (setting [8]), 17% (inactive); in test [2] (at 50.0 µM), -12.2% (inactive). Besides, the growth inhibition was 18% (inactive) in test [3] (setting [7]); 24% (inactive) in test [3] (setting [8]); -3.4% (inactive) in test [3] (at 50.0 µM); 31% (inactive) in test [4] (setting [7]); 20% (inactive) in test [4] (setting [8]); 11.7% (inactive) in test [4] (at 50.0 µM). Besides, the growth inhibition in test [5] (setting [7]) is 18% (inactive); in test [5] (setting [8]) it was 18% (inactive); in test [5] (at 50.0 µM) it was -0.25% (inactive); in test [6] (setting [7]), 23% (inactive); in test [6] (setting [8]), 28% (inactive); in test [6] (at 50.0 µM), 0.65% (inactive).

Consider `CS/C([S-])=N/N=C(C)C.CS/C([S-])=N/N=C(C)C.[Ni+2]`, for which the growth inhibition in test [1] (setting [7]) is 34% (inactive); in test [1] (setting [8]), 94% (active); in test [1] (at 50.0 µM) it was 93.8% (active); in test [2] (setting [7]), 19% (inactive); in test [2] (setting [8]), 96% (active); in test [2] (at 50.0 µM), 57% (inactive). Also, the growth inhibition in test [3] (setting [7]) was 28% (inactive); in test [3] (setting [8]), 97% (active); in test [3] (at 50.0 µM) it was 83.7% (active); in test [4] (setting [7]) it was 11% (inactive); in test [4] (setting [8]), 89% (active); in test [4] (at 50.0 µM), -13.8% (inactive). Besides, the growth inhibition in test [5] (setting [7]) was 72% (active); in test [5] (setting [8]), 96% (active); in test [5] (at 50.0 µM), 79.8% (active); in test [6] (setting [7]) it was 72% (active); in test [6] (setting [8]), 97% (active); in test [6] (at 50.0 µM), 74.8% (active).
